This note sets out measurements from PubChem BioAssay AID1688 (National Center for Advancing Translational Sciences (NCATS), 2009).

Hit rate of the full screen: of about 220,000 compounds, about 2,400 (1.1%) were called active. Another 7% or so got no clear call; they are omitted. The sample holds actives, similar compounds and a random draw of the others, so the mix is not that of the screen. Values without a mark were called inactive. The call rests on the fitted dose curve; in most records, active means well fitted inhibition curve with a large enough effect; inconclusive means small, poorly fitted or top-dose-only effect, or effect the other way; inactive means no such curve, though single readings can be large or run the other way.
On the % scale 0 is the no-effect control and ±100 the full control effect; potency means the concentration at half of the fitted maximal effect.

The test in a line: qHTS Multiplex Assay to Identify Dual Action Probes in a Cell Model of Huntington: Aggregate Formation (GFP). Further: nearly all actives have a fitted effect of over 60% in size. The following applies: PC12 HttQ103-GFP aggregates, Acumen cytometry, 40 h; series mostly up to 9.22 µM; activity change, negative = inhibition: at the top concentration. The method in brief:
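PC12/HTTQ103-GFP, ecdysone-inducible; teb 100 nM; cpd qHTS titration; GFP aggregates read on laser cytometer, Ex 488/Em 500-530 nm.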
A general note: In qHTS, concentration-response curves come from the screen itself.
Consider `O=C(NCC1CCCO1)c1ccccc1-c1nc(-c2ccccc2Cl)no1` (configuration not stated), for which the “activity change, negative = inhibition” value is 0.943%. Same read-out and setting: under `O=C(N/N=C\c1cccc(Br)c1)c1ccccc1-n1cccc1` stands -0.974% [at 46.1 µM]. `CSc1nc2ccc(NC(=O)c3c(F)cccc3F)cc2s1`: the “activity change, negative = inhibition” value was -18.4% [at 46.1 µM].

Regarding `COC(=O)c1sc(C(F)(F)F)c(-c2ccccc2)c1S(=O)(=O)N(C)C`, the “activity change, negative = inhibition” value was 7.84%. The same measure, in the same setting: with `Cc1nc2ccc(C(=O)O)cc2[nH]1` the figure was 2.47% [at 46.1 µM]; with `CC(C)Sc1nnc([C@H](Cc2ccccc2)NC(=O)OC(C)(C)C)o1`, 9.88%; with `CC(O)COc1ccccc1` (configuration not stated), -7.24% [at 46.1 µM]. Consider `CCCc1ccc(-c2c(C)sc(NC(=O)c3ccnn3C)c2C#N)cc1`, for which the Potency is 7.08 µM (active). `O=C(Nc1ccc(Br)cn1)C1CCN(S(=O)(=O)c2cccs2)CC1`: the “activity change, negative = inhibition” value is -30.3%.

Regarding `O=C(Nc1nncs1)c1cccc(S(=O)(=O)N2CCCCC2)c1`, the “activity change, negative = inhibition” value was -10.1% [at 46.1 µM].

With `COc1ccc(CS(=O)/C(Cl)=C(/Cl)C(=O)Nc2ccc(OC)nc2)cc1` (configuration not stated), the Potency was 5.01 µM (active). In the case of `NC(=O)c1ccc(NC(=O)COC(=O)c2ccc([N+](=O)[O-])cc2)cc1`, the “activity change, negative = inhibition” value was 13.2%. Still for that read-out and setting: under `CC(NC(=S)Nc1ccccc1)C(c1cccs1)N1CCOCC1` (configuration not stated) stands -9.73%; under `COc1ccc(/C=C/c2nnc(NC(=O)C(C)C)s2)cc1`, 3.19%. The same measure, in the same setting: with `Cc1ccc(C(=O)NNc2ncnc3ccccc23)cc1` the figure was -15%; with `CC(C)(C)c1cc(C(=O)NN)n(Cc2ccc(Cl)cc2Cl)n1`, -29.8%. Still for that read-out and setting: with `COc1cc2c(cc1OC)CC(=O)N(CCCN(C)C[C@H]1Cc3cc(OC)c(OC)cc31)CC2` the figure was 17.7% [at 46.1 µM]. With `O=C(CCC(=O)Nc1ccccc1)N/N=C/c1ccccc1F`, the “activity change, negative = inhibition” value was 10.3% [at 46.1 µM]. The same measure, in the same setting: with `COc1cccc(/C=N/NC(=O)c2cccc([N+](=O)[O-])c2)c1OS(=O)(=O)c1ccc(C)cc1` the figure was -13.7% [at 46.1 µM]; with `O=c1c2c(ncn1Cc1ccccc1)nc1n2CCC1`, -20.5% [at 46.1 µM]. For the compound `Cc1cc(=O)[nH]c(S)c1C#N`, the “activity change, negative = inhibition” value is -6.31%. Take `N#Cc1ccc(C(=O)Nc2nc(-c3cccs3)c(C(=O)C(F)(F)F)s2)cc1`: the Potency was 2.82 µM (active). In the case of `Fc1ccc2[nH]c3c(N4CCN(Cc5ccc6c(c5)OCO6)CC4)ncnc3c2c1`, the Potency is 3.55 µM (active). Regarding `c1ccc(Nc2nc(N3CCOCC3)c3ccccc3n2)cc1`, the Potency was 12.6 µM (active). Take `CC(C)/C=N/NC(=O)c1cc(Br)ccc1O`: the Potency was 8.91 µM (active). For `c1ccc(-c2nc(NCc3ccco3)c3ccccc3n2)cc1`, the “activity change, negative = inhibition” value was 11.2% [at 46.1 µM]. Same read-out and setting: under `CCN(CC)S(=O)(=O)c1ccc(N(C)CCc2ccc(OC)c(OC)c2)nc1` stands -4.47% [at 46.1 µM]; under `O=S(=O)(Nc1ccc(OC(F)(F)F)cc1)c1cccc2nonc12`, 0.873%; under `COc1ccc(C(=O)N/N=C(\C)CC(=O)Nc2ccc(Cl)cn2)cc1`, 5.22%. Same read-out and setting: under `COc1ccc(-c2nc3cc([N+](=O)[O-])ccc3o2)cc1OC` stands -3.14%; under `COc1ccc(NC(=O)C2CCC(CNc3c(N4CCCCC4)c(=O)c3=O)CC2)c(OC)c1` (configuration not stated), 0%.

For `O=C(OCc1ccccc1)c1ccc(O)cc1`, the “activity change, negative = inhibition” value was 6.43% [at 46.1 µM]. For the compound `CC1(C)CC(=O)c2ccc(O)cc2O1`, the “activity change, negative = inhibition” value was 32.4% [at 46.1 µM].

`CC1CCCCN1S(=O)(=O)c1ccc(C(=O)Nc2nnc(-c3cccs3)o2)cc1` (configuration not stated): the Potency is 11.2 µM (active). On the same count and under the same terms, under `O=[N+]([O-])c1cc(Br)c(O)c(/C=N/Nc2nc3ccccc3s2)c1` stands 5.01 µM (active). Regarding `O=C(Nc1nncs1)c1ccccc1NS(=O)(=O)c1cccs1`, the “activity change, negative = inhibition” value is -25.2% [at 46.1 µM]. The same measure, in the same setting: with `O=C(Nc1ccc(S(=O)(=O)Nc2nccs2)cc1)c1cc(=O)[nH]c2ccccc12` the figure was -14.5%.

Turning to `Cn1c(SCC(=O)N2CCCc3ccccc32)nc2ccccc2c1=O`, the Potency was 7.94 µM (active). On to `CCCCNC(=O)OCCSCCS(=O)(=O)c1ccc(Cl)cc1`, for which the “activity change, negative = inhibition” value was 6.92%.

Consider `Cc1ccc(NC(=O)Cn2nc(C)c3ccccc3c2=O)c(C)c1`, for which the “activity change, negative = inhibition” value was -23.1% [at 46.1 µM].

For the compound `CCOC(=O)N1CCN(C(=O)c2ccc3c(c2)N(Cc2ccc(C)cc2)CCS3)CC1`, the Potency is 11.2 µM (active). In the case of `COC(=O)[C@@H]1CC2=CC(=O)CC[C@]2(C)[C@@]23O[C@@H]2C[C@@]2(C)[C@@H](CC[C@@]24CCC(=O)O4)[C@H]13`, the “activity change, negative = inhibition” value is 7.77% [at 46.1 µM]. On the same count and under the same terms, under `COc1ccc(-c2cc(C(F)(F)F)nc(SCC(=O)Nc3ccc4c(c3)OCO4)n2)cc1OC` stands -7.98% [at 46.1 µM].

Regarding `Cc1ccc2c(c1)c1ncnc(N3CCc4ccccc4C3)c1n2C`, the Potency is 11.2 µM (active).

As for `CN(C)N=Nc1ccc2nc[nH]c2c1`, the “activity change, negative = inhibition” value is 9.84%. In the case of `COc1ccc(NC(=O)C2=NNC(=O)CC2)cc1S(=O)(=O)N1CCCCC1`, the “activity change, negative = inhibition” value was -9.93%. Still for that read-out and setting: under `COc1ccc(OCCC(=O)c2ccc(OC)cc2)cc1` stands 18.6%; under `Cc1cc(-c2ccccc2)n2nc(C)c(-c3ccccc3)c2n1`, -11.2% [at 46.1 µM]. `COC(=O)c1ccccc1NC(=O)c1ccccc1NS(C)(=O)=O`: the “activity change, negative = inhibition” value is 3.87% [at 46.1 µM]. As to `Cc1ccc(S(=O)(=O)NNC(=S)NC(C)(C)C)cc1`, the “activity change, negative = inhibition” value was -5.96%. Still for that read-out and setting: with `CCN(CCNC(=O)C1=C(C)C(=O)OC12CCC(C)CC2)c1ccccc1` (configuration not stated) the figure was -10.9%; with `CN(C)/C=C/c1c(C#N)c(=O)ncn1Cc1ccccc1`, 13.8% [at 46.1 µM]. Take `COc1ccc(C(=O)NC(=S)NNC(=O)CCc2ccccc2)cc1`: the “activity change, negative = inhibition” value is -24% [at 46.1 µM]. Same read-out and setting: with `CC(/C=C/c1ccco1)=N/NC(=O)C1COc2ccccc2O1` (configuration not stated) the figure was 4.37%; with `O=C(O)c1ccc(/C=N/Nc2nc(N3CCCCC3)nc(N3CCCCC3)n2)cc1`, -22.3%; with `O=C1N(c2ccccc2)C(=Nc2ccccc2)SC12CC2`, -12.3%. Regarding `O=C(Nc1nnc(COc2ccccc2)s1)Nc1ccccc1F`, the “activity change, negative = inhibition” value was -6.11%. On the same count and under the same terms, under `CC(C)(O)c1ccccc1CC[C@H](SCC1(CC(=O)O)CC1)c1cccc(/C=C/c2ccc3ccc(Cl)cc3n2)c1` stands 6.98% [at 46.1 µM]. Regarding `Cc1nn(Cc2ccc(Cl)c(Cl)c2)c(C)c1NC(=O)c1cc(C2CC2)on1`, the Potency is 17.8 µM (active).

Turning to `Cc1ccc(NS(=O)(=O)c2ccc(N/N=C/c3ccccc3OCC(=O)O)c([N+](=O)[O-])c2)c(C)c1`, the “activity change, negative = inhibition” value is -8.07%. Same read-out and setting: with `COc1ccc(S(=O)(=O)N(CC(=O)N/N=C/c2ccccc2C(=O)O)c2ccccc2OC)cc1` the figure was 12.6%; with `CC(=O)NC(=O)c1ccccc1O`, 1.25% [at 46.1 µM]; with `Cc1cccc(CSc2nnc(Cn3c(=O)sc4ccccc43)n2C)c1`, -12.4% [at 46.1 µM]. As to `CCOC(=O)C(NC(C)=O)C(=O)Nc1ccc(OC)cc1` (configuration not stated), the “activity change, negative = inhibition” value is 1.08%.

`Fc1ccccc1/C=N/n1c(-c2cccnc2)n[nH]c1=S`: the “activity change, negative = inhibition” value was -12.6%. The same measure, in the same setting: under `CC(C)(C)NC(=O)/C(=C/c1cccnc1)NC(=O)c1ccco1` stands 22.8%. Still for that read-out and setting: under `CC(C)(C)c1cc(P(=O)(c2ccccc2)c2ccccc2)ccc1O` stands 14.2%; under `Oc1ccccc1N1CCN(c2ncnc3sc(-c4ccccc4)cc23)CC1`, 5.69%; under `Cc1ccc(-c2ncc(Cl)cc2-c2ccc(S(C)(=O)=O)cc2)cn1`, 1.61% [at 46.1 µM]. As for `Cc1cnc(NC(=O)CSc2c(Cl)cccc2Cl)s1`, the “activity change, negative = inhibition” value is -1.32% [at 46.1 µM]. Same read-out and setting: under `CCOc1cc2c(Cl)ncnc2c(OCC)c1OCC` stands -18.2%. For `NC(=O)c1sc2nc3c(c(-c4ccccc4)c2c1N)CCC3`, the Potency is 7.08 µM (active). In the case of `COC(=O)C1=C(C)Nc2ncnn2C1c1cccnc1` (configuration not stated), the “activity change, negative = inhibition” value is -8.05% [at 46.1 µM].

As for `Cc1oc2c(c1C(=O)N1CCOCC1)C(=O)c1ccccc1C2=O`, the Potency was 10 µM (active).

As for `COc1ccccc1Oc1ccc(S(=O)(=O)Nc2cccnc2)cc1`, the Potency is 11.2 µM (active). Consider `CCNc1nc(Oc2ccc(C(=O)OC)cc2)nc(N2CCOCC2)n1`, for which the “activity change, negative = inhibition” value is 12.1%.

In the case of `O=C(NCc1ccncc1)C(=O)NCc1ccco1`, the “activity change, negative = inhibition” value is -9.62% [at 46.1 µM]. On the same count and under the same terms, under `CCCC(=O)Nc1ccc(C(=O)N/N=C/c2ccc[nH]2)cc1` stands -1.27% [at 46.1 µM]. Turning to `O=C(Cc1ccc(-c2ccccc2)cc1)NC(c1ccccc1)c1ccccc1`, the “activity change, negative = inhibition” value was -10.3% [at 46.1 µM]. The same measure, in the same setting: with `C#CCNc1ccc(C(=O)OCC)cc1` the figure was -0.897%. Still for that read-out and setting: with `C=CCNC(=S)NNC(=O)c1cc(Cl)ccc1OC` the figure was 2.51%. In the case of `CCOc1cc(N2CCOCC2)c(OCC)cc1NC(=O)c1ccc(C)s1`, the “activity change, negative = inhibition” value was 4.22%.
